PubChem BioAssay (NCI)
The panel holds about 83,000 compounds, 20% with a hit somewhere; the sample as a whole holds those more often.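 Results are percent growth after 48 hours of single-concentration exposure. 100 means growth as in untreated cells, lower positive values show inhibition; negative values down to -100 show cell death.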 The source made the active and inactive calls. The calls were made as follows: active = growth percent below 10; inactive = the rest.

Key:
Assay in all cases: NCI-60 one-dose screen, 48 h (100 = growth as untreated, 0 = no growth, -100 = all killed)
SK-MEL-2 melanoma = settings: 10 µM unless noted
EKVX NSCLC = settings: 10 µM unless noted
SN12C renal = settings: 10 µM unless noted
UO-31 renal = settings: 10 µM unless noted
TK-10 renal = settings: 10 µM unless noted
ACHN renal = settings: 10 µM unless noted
CAKI-1 renal = settings: 10 µM unless noted
A498 renal = settings: 10 µM unless noted
CCRF-CEM leukemia = settings: 10 µM unless noted
MOLT-4 leukemia = settings: 10 µM unless noted
SR leukemia = settings: 10 µM unless noted
RPMI-8226 leukemia = settings: 10 µM unless noted
OVCAR-8 ovarian = settings: 10 µM unless noted
OVCAR-5 ovarian = settings: 10 µM unless noted
OVCAR-4 ovarian = settings: 10 µM
SK-OV-3 ovarian = settings: 10 µM unless noted
IGROV1 ovarian = settings: 10 µM unless noted
OVCAR-3 ovarian = settings: 10 µM unless noted
HS 578T breast = settings: 10 µM unless noted
NCI/ADR-RES ovarian = settings: 10 µM unless noted

Measured: growth

O=C1/C(=C\c2cn(CC(O)CN3CCCCC3)c3ccccc23)c2ccccc2N1c1c(Cl)cccc1Cl (centres undefined)
active: SK-MEL-2 melanoma -83.4% | EKVX NSCLC -81.3% | SN12C renal -68.2% | UO-31 renal -79.8% | TK-10 renal -75.9% | ACHN renal -90.5% | CAKI-1 renal -80.3% | A498 renal -96.3% | CCRF-CEM leukemia -4.36% | MOLT-4 leukemia -30% | SR leukemia -13% | RPMI-8226 leukemia -25.7% | OVCAR-8 ovarian -86.8% | OVCAR-5 ovarian -92.7% | OVCAR-4 ovarian -68.6% | SK-OV-3 ovarian -99.7% | IGROV1 ovarian -70.2% | OVCAR-3 ovarian -99.6% | HS 578T breast -55.3% | NCI/ADR-RES ovarian -56%

Cc1ccc(S(=O)(=O)Oc2ccc(Br)cc2Br)cc1
inactive: SK-MEL-2 melanoma 75.4% | EKVX NSCLC 83.3% | SN12C renal 95.2% | UO-31 renal 88.9% | TK-10 renal 94.9% | ACHN renal 95.6% | CAKI-1 renal 65% | A498 renal 74.3% | CCRF-CEM leukemia 47.7% | MOLT-4 leukemia 47.5% | SR leukemia 22% | RPMI-8226 leukemia 73.3% | OVCAR-8 ovarian 95.1% | OVCAR-5 ovarian 89.5% | OVCAR-4 ovarian 72.4% | SK-OV-3 ovarian 79.4% | IGROV1 ovarian 73.3% | OVCAR-3 ovarian 86.9% | HS 578T breast 87.7% | NCI/ADR-RES ovarian 62.3%

CC1Cc2c(ncnc2-n2cnc3ccccc32)N(C)c2ccccc21 (centres undefined)
active: SK-MEL-2 melanoma -6.66% | A498 renal -2.09% | NCI/ADR-RES ovarian 9.36%
inactive: EKVX NSCLC 48.6% | SN12C renal 35.5% | UO-31 renal 46.4% | TK-10 renal 50% | ACHN renal 55.7% | CAKI-1 renal 33.6% | CCRF-CEM leukemia 13% | MOLT-4 leukemia 23.2% | SR leukemia 15.2% | RPMI-8226 leukemia 26.2% | OVCAR-8 ovarian 44.1% | OVCAR-5 ovarian 95.2% | OVCAR-4 ovarian 65.2% | SK-OV-3 ovarian 17.2% | IGROV1 ovarian 62.5% | OVCAR-3 ovarian 14.7% | HS 578T breast 36.6%

COc1ccc(-c2cc(-c3ccc(OC)c(OC)c3)nc(SCCCCCC(=O)NO)n2)cc1
active: SR leukemia -1.05%
inactive: SK-MEL-2 melanoma 52.5% | EKVX NSCLC 62.5% | SN12C renal 77% | UO-31 renal 68.6% | TK-10 renal 44.9% | ACHN renal 81.3% | CAKI-1 renal 53.7% | A498 renal 66.7% | CCRF-CEM leukemia 22.7% | MOLT-4 leukemia 14% | RPMI-8226 leukemia 29.4% | OVCAR-8 ovarian 37.7% | OVCAR-5 ovarian 52.4% | OVCAR-4 ovarian 76.8% | SK-OV-3 ovarian 46.6% | IGROV1 ovarian 61.6% | OVCAR-3 ovarian 64.8% | HS 578T breast 44.7% | NCI/ADR-RES ovarian 101%

Cc1nc(Cl)c2c(n1)N(C)c1ccc(Cl)cc1C(C)C2 (centres undefined)
inactive: SK-MEL-2 melanoma 96.1% | EKVX NSCLC 75% | SN12C renal 86.6% | UO-31 renal 70.9% | TK-10 renal 92.9% | ACHN renal 91.7% | CAKI-1 renal 78.8% | A498 renal 81.5% | CCRF-CEM leukemia 90.3% | MOLT-4 leukemia 80.6% | SR leukemia 83.2% | RPMI-8226 leukemia 66.8% | OVCAR-8 ovarian 95.9% | OVCAR-5 ovarian 101% | OVCAR-4 ovarian 83% | SK-OV-3 ovarian 86.3% | IGROV1 ovarian 92.7% | OVCAR-3 ovarian 98.7% | HS 578T breast 42.5% | NCI/ADR-RES ovarian 95.8%

CCCCC1COc2cccc3c2N1C=C/C3=C\C(=O)n1ccc2ccccc21 (centres undefined)
inactive: SK-MEL-2 melanoma 70.7% | EKVX NSCLC 82.9% | SN12C renal 94.7% | UO-31 renal 57.5% | TK-10 renal 118% | ACHN renal 88.5% | CAKI-1 renal 41% | A498 renal 70.1% | CCRF-CEM leukemia 67% | MOLT-4 leukemia 40.9% | SR leukemia 16.5% | RPMI-8226 leukemia 65.7% | OVCAR-8 ovarian 91.8% | OVCAR-5 ovarian 94.5% | OVCAR-4 ovarian 65.2% | SK-OV-3 ovarian 77.1% | IGROV1 ovarian 70.2% | OVCAR-3 ovarian 68.4% | HS 578T breast 88% | NCI/ADR-RES ovarian 67.2%

CN(C)CCCNc1nc(-c2cccc(C(Cl)(Cl)Cl)c2)nc(C(Cl)(Cl)Cl)n1
inactive: SK-MEL-2 melanoma 99% | EKVX NSCLC 104% | SN12C renal 102% | UO-31 renal 83.5% | TK-10 renal 115% | ACHN renal 108% | CAKI-1 renal 98.2% | A498 renal 65.9% | CCRF-CEM leukemia 98.3% | MOLT-4 leukemia 84.4% | SR leukemia 77.8% | RPMI-8226 leukemia 99.5% | OVCAR-8 ovarian 101% | OVCAR-5 ovarian 106% | OVCAR-4 ovarian 107% | SK-OV-3 ovarian 111% | IGROV1 ovarian 94.4% | OVCAR-3 ovarian 117% | HS 578T breast 91.8%

CC/C=C(\C)C(CCC)(CN=O)C(=O)OCC (centres undefined)
inactive: SK-MEL-2 melanoma 106% | EKVX NSCLC 112% | SN12C renal 108% | UO-31 renal 90.4% | TK-10 renal 103% | ACHN renal 110% | CAKI-1 renal 104% | A498 renal 114% | CCRF-CEM leukemia 101% | MOLT-4 leukemia 90.1% | SR leukemia 87.6% | RPMI-8226 leukemia 96.3% | OVCAR-8 ovarian 105% | OVCAR-5 ovarian 113% | OVCAR-4 ovarian 110% | SK-OV-3 ovarian 99.9% | IGROV1 ovarian 118% | OVCAR-3 ovarian 127% | HS 578T breast 143% | NCI/ADR-RES ovarian 108%
